Test results published in PubChem BioAssay.
For some assays here: Measured potencies and affinities stand elsewhere. Calls of active or inactive are those of the source. Unless noted, the rule behind the calls is not given here.

Tests used:
[1] = antimalarial activity against Dd2 strain (AID 2302;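 active = growth inhibition above 50% at the single 2 µM test dose, taken to imply half-maximal potency below 2 µM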;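 note: 0% = DMSO untreated growth and 100% = chloroquine plus artemisinin killed control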); settings: P. falciparum Dd2 in RBCs, LDH growth readout, 72 h; at 2 µM; hits give high values
[2] = human hepatoma cell viability loss – ATP luminescence, cytotoxicity control for P. falciparum antimalarial project, primary screen (AID 2303;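 active = inhibition above 50%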;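 note: 0% = DMSO wells and 100% = digitonin-killed cells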); settings: HepG2 viability, 24-48 h, at 10 µM, hits give high values
[3] = target: L-lactate dehydrogenase (Plasmodium falciparum (isolate CDC / Honduras)) (UniProt Q27743); assay: PfLDH activity inhibition – cell lysate, 3D7 strain, counter-screen for P. falciparum growth inhibition project (AID 2304);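 note: 0% = vehicle and 100% = reference inhibitor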; settings: P. falciparum 3D7 crude extract, LDH APAD/NBT absorbance; at 2 µM; hits give high values
L-lactate dehydrogenase (Plasmodium falciparum (isolate CDC / Honduras)), sequence (Q27743 whole entry, looked up): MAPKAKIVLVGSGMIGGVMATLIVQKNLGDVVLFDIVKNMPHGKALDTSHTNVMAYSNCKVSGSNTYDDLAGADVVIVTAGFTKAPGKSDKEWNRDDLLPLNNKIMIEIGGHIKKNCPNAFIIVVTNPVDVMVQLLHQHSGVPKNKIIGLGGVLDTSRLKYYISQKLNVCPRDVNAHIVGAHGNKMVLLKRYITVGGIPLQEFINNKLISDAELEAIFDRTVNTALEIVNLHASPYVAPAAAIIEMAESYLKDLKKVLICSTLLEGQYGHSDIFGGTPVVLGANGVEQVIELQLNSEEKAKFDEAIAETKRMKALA

[4] = inhibition of 3D7 malaria parasite growth – strain 3D7 (AID 2306);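 note: 0% = DMSO wells and 100% = chloroquine plus artemisinin control wells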; settings: P. falciparum 3D7 erythrocytic growth, LDH absorbance, 72 h; at 2 µM; hits give high values
[5] = target: Calcium-dependent protein kinase 1 (Plasmodium falciparum (isolate 3D7)) (UniProt P62344); assay: PfCDPK1 kinase inhibitors, biochemical, TCAMS library (AID 1159585; cut-off not given, nearly all actives have IC50 up to about 0.98 µM;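 note: inhibitors leave more ATP so luminescence rises with inhibition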); settings: recombinant PfCDPK1, Kinase-Glo ATP depletion luminescence
Calcium-dependent protein kinase 1 (Plasmodium falciparum (isolate 3D7)), sequence (P62344 whole entry, looked up): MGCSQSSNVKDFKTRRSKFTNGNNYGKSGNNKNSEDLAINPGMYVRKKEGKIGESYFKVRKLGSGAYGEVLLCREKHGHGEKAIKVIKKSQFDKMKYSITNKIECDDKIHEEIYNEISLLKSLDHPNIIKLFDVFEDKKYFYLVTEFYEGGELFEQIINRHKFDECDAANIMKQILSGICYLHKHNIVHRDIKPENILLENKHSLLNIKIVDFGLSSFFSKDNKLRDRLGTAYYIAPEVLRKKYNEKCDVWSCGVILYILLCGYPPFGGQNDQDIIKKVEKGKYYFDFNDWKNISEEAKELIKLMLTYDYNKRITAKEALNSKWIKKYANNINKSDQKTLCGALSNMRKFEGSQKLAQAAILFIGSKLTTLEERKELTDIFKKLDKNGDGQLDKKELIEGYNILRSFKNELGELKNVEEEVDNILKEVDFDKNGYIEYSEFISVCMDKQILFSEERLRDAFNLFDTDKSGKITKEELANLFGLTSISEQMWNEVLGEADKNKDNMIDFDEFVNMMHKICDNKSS

[6] = target: Plasmodium falciparum protein kinase 6 (PK6, PF3D7_1337100) (UniProt Q8IDW1); assay: PfPK6 kinase inhibitors, biochemical, TCAMS library (AID 1159586); settings: recombinant PfPK6, Kinase-Glo ATP depletion luminescence
Plasmodium falciparum protein kinase 6 (PK6, PF3D7_1337100), sequence (Q8IDW1 1-305): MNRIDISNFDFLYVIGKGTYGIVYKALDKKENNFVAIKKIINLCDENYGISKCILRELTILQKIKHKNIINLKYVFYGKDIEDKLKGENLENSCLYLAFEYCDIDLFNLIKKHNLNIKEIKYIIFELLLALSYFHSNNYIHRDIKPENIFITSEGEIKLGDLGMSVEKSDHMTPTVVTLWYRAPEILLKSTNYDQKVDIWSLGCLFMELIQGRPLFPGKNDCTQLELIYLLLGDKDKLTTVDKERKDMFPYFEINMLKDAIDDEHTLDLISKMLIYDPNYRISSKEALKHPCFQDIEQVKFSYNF

[7] = target: Protein kinase 7 (PK7), Plasmodium falciparum 3D7 (PF3D7_0213400) (UniProt Q7YTF7); assay: inhibition of Plasmodium PK7 catalytic activity – biochemical, TCAMS antimalarial set, Kinase-Glo luminescence (AID 1159587); settings: recombinant PfPK7, Kinase-Glo ATP depletion luminescence
Protein kinase 7 (PK7), Plasmodium falciparum 3D7 (PF3D7_0213400), sequence (Q7YTF7 1-343): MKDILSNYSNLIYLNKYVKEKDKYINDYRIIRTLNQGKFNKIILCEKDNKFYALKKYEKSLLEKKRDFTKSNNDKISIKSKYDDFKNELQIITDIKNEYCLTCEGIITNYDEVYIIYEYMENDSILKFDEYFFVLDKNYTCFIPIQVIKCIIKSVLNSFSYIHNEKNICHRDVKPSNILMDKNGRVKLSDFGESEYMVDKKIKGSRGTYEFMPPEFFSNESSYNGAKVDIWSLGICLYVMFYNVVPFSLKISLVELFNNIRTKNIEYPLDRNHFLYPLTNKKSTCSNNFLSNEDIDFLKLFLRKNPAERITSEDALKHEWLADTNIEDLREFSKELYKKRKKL

[8] = target: Calcium-dependent protein kinase 4 (Plasmodium falciparum (isolate 3D7)) (UniProt Q8IBS5); assay: PfCDPK4 kinase inhibitors, biochemical, TCAMS library (AID 1159588; cut-off not given, nearly all actives have IC50 up to about 0.91 µM); settings: recombinant PfCDPK4, Kinase-Glo ATP depletion luminescence
Calcium-dependent protein kinase 4 (Plasmodium falciparum (isolate 3D7)), sequence (Q8IBS5 whole entry, looked up): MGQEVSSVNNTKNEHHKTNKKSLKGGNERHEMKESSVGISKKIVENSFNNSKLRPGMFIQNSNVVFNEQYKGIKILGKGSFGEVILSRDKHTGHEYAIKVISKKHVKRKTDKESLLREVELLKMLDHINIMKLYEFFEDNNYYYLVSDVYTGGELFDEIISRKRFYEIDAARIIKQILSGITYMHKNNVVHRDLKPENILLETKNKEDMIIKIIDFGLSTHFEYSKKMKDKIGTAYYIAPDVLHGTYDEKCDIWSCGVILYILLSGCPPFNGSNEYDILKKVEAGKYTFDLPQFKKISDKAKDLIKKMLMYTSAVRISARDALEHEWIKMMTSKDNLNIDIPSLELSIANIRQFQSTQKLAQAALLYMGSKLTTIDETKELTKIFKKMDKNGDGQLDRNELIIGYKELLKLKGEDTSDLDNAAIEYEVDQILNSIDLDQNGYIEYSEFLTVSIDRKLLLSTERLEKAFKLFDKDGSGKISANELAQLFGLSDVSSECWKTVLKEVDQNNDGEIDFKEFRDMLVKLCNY

O=C(Nc1cccc(-c2ccc(CN3CCCC3)cc2)c1)c1cccc(Cl)c1
inactive: inhibition [2] 32% | inhibition [3] -3% | outcome [5] | outcome [6] | outcome [7] | outcome [8]
active: growth inhibition [1] 61% | growth inhibition [4] 100%

CN(C)CCN(Cc1ccccc1)c1ccc([N+](=O)[O-])cc1C(F)(F)F
inactive: inhibition [2] 40% | inhibition [3] -8% | outcome [5] | outcome [6] | outcome [7] | outcome [8]
active: growth inhibition [1] 89% | growth inhibition [4] 96%

CS(=O)(=O)CCNCc1ccc(-c2ccc3c(Nc4ccc(F)cc4Cl)ccnc3c2)o1
active: growth inhibition [1] 98% | growth inhibition [4] 100%
inactive: inhibition [2] 29% | inhibition [3] 0% | outcome [5] | outcome [6] | outcome [7] | outcome [8]

CS(=O)(=O)c1cccc(-c2ccc3oc(C(N)=O)c(NC(=O)c4cccs4)c3c2)c1
active: growth inhibition [1] 77% | growth inhibition [4] 86%
inactive: inhibition [2] 11% | inhibition [3] -8% | outcome [5] | outcome [6] | outcome [7] | outcome [8]

CC(C)(O)CC(C)(C)c1cc(Cl)ccc1O
active: growth inhibition [4] 96%
inactive: growth inhibition [1] 1% | inhibition [2] 5% | inhibition [3] 7% | outcome [5] | outcome [6] | outcome [7] | outcome [8]

CC(=O)Nc1cccc(C(=O)Nc2cccc(-c3ccc(-c4nc5c(C)cccc5[nH]4)s3)c2)c1
inactive: growth inhibition [1] 26% | inhibition [3] 4% | outcome [5] | outcome [6] | outcome [7] | outcome [8]
active: inhibition [2] 75% | growth inhibition [4] 99%

c1ccn2c(-c3ncnc(NCc4ccc5c(c4)CCO5)n3)cnc2c1
active: growth inhibition [4] 86%
inactive: growth inhibition [1] 47% | inhibition [2] 12% | inhibition [3] 0% | outcome [5] | outcome [6] | outcome [7] | outcome [8]

Cc1ccc(NC(=O)c2ccc(CN3CCCN(CCC(C)C)CC3)cc2)cc1C
inactive: growth inhibition [1] 17% | inhibition [2] 25% | inhibition [3] 3% | outcome [5] | outcome [6] | outcome [7] | outcome [8]
active: growth inhibition [4] 92%

Nc1cccc(CNCc2ccc(-c3ccc(-c4nc5ccc(C(F)(F)F)cc5[nH]4)s3)cc2)c1
active: growth inhibition [1] 98% | growth inhibition [4] 102%
inactive: inhibition [2] 28% | inhibition [3] -2% | outcome [5] | outcome [6] | outcome [7] | outcome [8]

Oc1cccc(/C=N/Nc2ccnc3cc(Cl)ccc23)c1
inactive: inhibition [2] -9% | inhibition [3] 0% | outcome [5] | outcome [6] | outcome [7] | outcome [8]
active: growth inhibition [1] 95% | growth inhibition [4] 104%

CCCCCCCN(CCCCCCC)CCNc1cc(C)nc2ccccc12
inactive: growth inhibition [1] 31% | inhibition [2] 39% | inhibition [3] -2% | outcome [5] | outcome [6] | outcome [7] | outcome [8]
active: growth inhibition [4] 89%

Cc1cc(NCC(c2ccccc2)c2ccccc2)nc(NCC2CCCCC2)n1
inactive: inhibition [2] 12% | inhibition [3] 3% | outcome [5] | outcome [6] | outcome [7] | outcome [8]
active: growth inhibition [1] 93% | growth inhibition [4] 100%

FC(F)(F)c1cnc(Sc2nnc(-c3ccncc3)o2)c(Cl)c1
active: growth inhibition [1] 96% | growth inhibition [4] 96%
inactive: inhibition [2] 10% | inhibition [3] 1% | outcome [5] | outcome [6] | outcome [7] | outcome [8]

Cn1ccnc1CCC(=O)Nc1ccc(Cl)cc1C(=O)Nc1ccc(Cl)cc1
inactive: growth inhibition [1] 3% | inhibition [2] 28% | inhibition [3] 4% | outcome [5] | outcome [6] | outcome [7] | outcome [8]
active: growth inhibition [4] 92%

COc1ccc(C2CC(=O)C3=C(C2)NC(C)=C(C(=O)OC(C)C)C3c2c(F)cccc2Cl)cc1OC (stereo not given)
inactive: inhibition [2] 0% | inhibition [3] -1% | outcome [5] | outcome [6] | outcome [7] | outcome [8]
active: growth inhibition [1] 81% | growth inhibition [4] 93%

COc1ccc(S(=O)(=O)NC2CCN(c3cc(C)nc(Nc4cccc(C#N)c4)n3)CC2)cc1
inactive: inhibition [2] 9% | inhibition [3] -4% | outcome [5] | outcome [6] | outcome [7] | outcome [8]
active: growth inhibition [1] 55% | growth inhibition [4] 88%

Cc1ccc(Nc2ccnc(Nc3ccc(F)c(Cl)c3)n2)cc1O
inactive: inhibition [2] 9% | inhibition [3] -4% | outcome [5] | outcome [6] | outcome [7] | outcome [8]
active: growth inhibition [1] 52% | growth inhibition [4] 101%

COc1cccc(CN2CCCC(COC(c3ccc(F)cc3)c3ccc(F)cc3)C2)c1O (stereo not given)
active: growth inhibition [1] 100% | growth inhibition [4] 98%
inactive: inhibition [2] 24% | inhibition [3] 4% | outcome [5] | outcome [6] | outcome [7] | outcome [8]

COc1ccc(-c2cccc(NC(=O)c3cccc(C#N)c3)c2)cc1CN(C)CCN(C)C
active: growth inhibition [4] 99%
inactive: growth inhibition [1] 21% | inhibition [2] -5% | inhibition [3] 3% | outcome [5] | outcome [6] | outcome [7] | outcome [8]

O=C(NCCCN1CCOCC1)c1ccc(-c2cccc(NC(=O)c3ccc(Cl)c(Cl)c3)c2)cc1
inactive: inhibition [2] 3% | inhibition [3] 3% | outcome [5] | outcome [6] | outcome [7] | outcome [8]
active: growth inhibition [1] 68% | growth inhibition [4] 100%

COc1cc2ncnc(Nc3ccc4nc(Cc5ccccc5)[nH]c4c3)c2cc1OC
active: growth inhibition [4] 87%
inactive: growth inhibition [1] 28% | inhibition [2] -9% | inhibition [3] 0% | outcome [5] | outcome [6] | outcome [7] | outcome [8]

CN1CCN(CCCCCNc2c3ccccc3nc3ccccc23)CC1
active: inhibition [2] 57% | growth inhibition [4] 99%
inactive: growth inhibition [1] -8% | inhibition [3] 5% | outcome [5] | outcome [6] | outcome [7] | outcome [8]

N#Cc1ccc(N2CCN(Cc3ccc(-c4ccc(-c5nc6ccc(C(F)(F)F)cc6[nH]5)cc4)cc3)CC2)nc1
inactive: inhibition [2] 19% | inhibition [3] 4% | outcome [5] | outcome [6] | outcome [7] | outcome [8]
active: growth inhibition [1] 90% | growth inhibition [4] 101%

CC(C)Cn1cc(C2CCN(CCN3CCC(CNC(=O)c4ccc(-c5ccc(C#N)cc5)cc4)CC3)CC2)c2ccccc21
active: growth inhibition [1] 98% | growth inhibition [4] 100%
inactive: inhibition [2] 28% | inhibition [3] 8% | outcome [5] | outcome [6] | outcome [7] | outcome [8]

COc1ccccc1CNC(=O)c1cc(C2CC2)nc2c1cnn2C(C)C
active: growth inhibition [1] 92% | growth inhibition [4] 94%
inactive: inhibition [2] 47% | inhibition [3] 5% | outcome [5] | outcome [6] | outcome [7] | outcome [8]

N#Cc1ccc(-c2ccc(C(=O)NCCCCN3CCC(c4ccncc4)CC3)cc2)cc1
inactive: growth inhibition [1] 16% | inhibition [2] 34% | inhibition [3] -3% | outcome [5] | outcome [6] | outcome [7] | outcome [8]
active: growth inhibition [4] 94%

Cc1[nH]c(C)c(-c2ccc(Oc3ccc(Cl)cc3)cc2)c(=O)c1Br
inactive: inhibition [2] 12% | inhibition [3] -4% | outcome [5] | outcome [6] | outcome [7] | outcome [8]
active: growth inhibition [1] 96% | growth inhibition [4] 97%

O=C(NC1CCN(Cc2cccc(C(F)(F)F)c2)CC1)c1ccc(-c2cccc(Cl)c2)s1
inactive: growth inhibition [1] 33% | inhibition [2] 26% | inhibition [3] -1% | outcome [5] | outcome [6] | outcome [7] | outcome [8]
active: growth inhibition [4] 89%

COCCN1CCN(Cc2cccc(-c3ccc(-c4nc5ccccc5[nH]4)cc3)c2)CC1
inactive: inhibition [2] 9% | inhibition [3] 1% | outcome [5] | outcome [6] | outcome [7] | outcome [8]
active: growth inhibition [1] 50% | growth inhibition [4] 100%

CS(=O)(=O)c1ccc(CCNCc2ccc(-c3ccc(CN(C(=O)c4ccc(Cl)nc4)C4CCN(Cc5ccccc5)CC4)cc3)nc2)cc1
inactive: inhibition [2] 24% | inhibition [3] -2% | outcome [5] | outcome [6] | outcome [7] | outcome [8]
active: growth inhibition [1] 70% | growth inhibition [4] 93%

C[C@H](NC(=O)c1c(CN2CCC(N3CCCCC3=O)CC2)c(-c2cccs2)nc2ccccc12)C1CCCCC1
active: growth inhibition [1] 73% | growth inhibition [4] 91%
inactive: inhibition [2] 8% | inhibition [3] 2% | outcome [5] | outcome [6] | outcome [7] | outcome [8]

Cc1cccc2[nH]c(-c3ccc(-c4cccc(NC(=O)Nc5cccc(C#N)c5)c4)cc3)nc12
inactive: inhibition [2] 25% | inhibition [3] 7% | outcome [5] | outcome [6] | outcome [7] | outcome [8]
active: growth inhibition [1] 86% | growth inhibition [4] 102%

CN1CC[C@@H](Oc2cc(NC(=O)Nc3ccc(Cl)c(C(F)(F)F)c3)ccc2Cl)C1
inactive: inhibition [2] 17% | inhibition [3] 0% | outcome [5] | outcome [6] | outcome [7] | outcome [8]
active: growth inhibition [1] 68% | growth inhibition [4] 100%

COc1ccc(-c2cc(-c3nc4ccc(C(=O)N5CCOCC5)cc4[nH]3)c(=O)n(C)c2)cc1OC
active: growth inhibition [1] 95% | growth inhibition [4] 93%
inactive: inhibition [2] 6% | inhibition [3] 4% | outcome [5] | outcome [6] | outcome [7] | outcome [8]

CC1(C)C[C@@H]2C[C@@](C)(CN2C(=O)c2cc(C(C)(C)C)nn2Cc2ccccc2)C1
inactive: inhibition [2] -3% | inhibition [3] 0% | outcome [5] | outcome [6] | outcome [7] | outcome [8]
active: growth inhibition [1] 77% | growth inhibition [4] 86%

c1ccc2nc(NCCCCCCCCNc3ccc4ccccc4n3)ccc2c1
active: inhibition [2] 52% | growth inhibition [4] 100%
inactive: growth inhibition [1] 37% | inhibition [3] -5% | outcome [5] | outcome [6] | outcome [7] | outcome [8]

Cc1cc(N[C@@H](CC(C)C)C(=O)NCCOc2ccccc2)nc(NCCOc2ccccc2)n1
active: growth inhibition [4] 89%
inactive: growth inhibition [1] 6% | inhibition [2] -4% | inhibition [3] -2% | outcome [5] | outcome [6] | outcome [7] | outcome [8]

Nc1nccc2ccc(-c3ccc(NC(=O)Nc4cc(C(F)(F)F)ccc4F)cc3)cc12
inactive: inhibition [3] -3% | outcome [5] | outcome [6] | outcome [7] | outcome [8]
active: growth inhibition [1] 100% | inhibition [2] 99% | growth inhibition [4] 101%

C=CCc1cc(C2CCN(CCCCNC(=O)c3ccc(-c4ccc(C#N)cc4)cc3)CC2)c(OCC(N)=O)c2c1CCCC2
active: growth inhibition [1] 92% | growth inhibition [4] 101%
inactive: inhibition [2] 43% | inhibition [3] -6% | outcome [5] | outcome [6] | outcome [7] | outcome [8]

O=C(Cn1c(CCc2cccc(F)c2F)nc(=O)c2ccccc21)N(CCN1CCCCC1)Cc1ccc(-c2ccc(C(F)(F)F)cc2)cc1
inactive: inhibition [2] 32% | inhibition [3] 4% | outcome [5] | outcome [6] | outcome [7] | outcome [8]
active: growth inhibition [1] 89% | growth inhibition [4] 101%
